# Assay results as given in PubChem BioAssay.
# Values without a mark were called inactive. For part of these data: Entries with a potency or affinity are not part of this list. Calls of active or inactive are those of the source.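 Rule for the calls, unless noted: active = earlier screen potentiator hit that boosts the TRPC4 ion channel at some dose, with a dose response; inactive = no potentiation, no dose response, or not a prior hit.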
# How the values were obtained:
# [1] = system: TRPC4 beta (transient receptor potential cation channel C4), mouse; assay: TRPC4 cation channel opening, retest – cell-based, Fluo4 calcium, HEK293 TRPC4beta/mu-opioid, duplicates, 10 µM, confirmation (AID 2426;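 active = fluorescence ratio normalized to control raised more than 50% in primary screen plus both repeat runs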); settings: Fluo4 calcium fluorescence, at 10 µM; active compounds read high
# [2] = system: transient receptor potential cation channel C4 beta (TRPC4), mouse; assay: TRPC4 cation channel opening, second retest – cell-based, second round, Fluo4, HEK293 TRPC4beta/mu-opioid, 1 µM, confirmation (AID 2461;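 active = primary screen active and over 50% activation in each of two duplicate runs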); settings: Fluo4 calcium fluorescence, at 1 µM; active compounds read high
# [3] = system: TRPC4 (transient receptor potential cation channel C4 beta), mouse; assay: potentiation of DAMGO EC20 TRPC4 response – cell-based, second round, Fluo-4, HEK293 TRPC4beta/mu-opioid, 1 µM, confirmation (AID 2554;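 active = primary screen hit whose fluorescence ratio, in both repeats, exceeds the weak agonist control mean by 3 SD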); settings: DAMGO EC20, Fluo-4 calcium flux, at 1 µM; active compounds read high
# [4] = system: TRPC4 beta (transient receptor potential cation channel C4), mouse; assay: potentiation of DAMGO EC20 TRPC4 response – cell-based, Fluo-4, HEK293 TRPC4beta/mu-opioid, confirmation (AID 2555;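 active = primary screen hit whose calcium fluorescence ratio, in both repeats, exceeds the weak agonist control mean by 3 SD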); settings: DAMGO EC20, Fluo-4 calcium flux, at 10 µM; active compounds read high
# [5] = biological target: Short transient receptor potential channel 4 (Mus musculus) (UniProt Q9QUQ5); assay: blockers of DAMGO-evoked TRPC4 calcium flux – cell-based, Fluo4, HEK293 TRPC4beta/mu-opioid, confirmation (AID 2636;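 active = calcium signal cut by more than 3 SD below the full-agonist control yet still positive, in both repeats and the earlier primary screen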); settings: at 10 µM; active compounds read high
# [6] = biological target: Short transient receptor potential channel 4 (Mus musculus) (UniProt Q9QUQ5); assay: blockers of DAMGO-evoked TRPC4 calcium flux – cell-based, second round, Fluo4, HEK293 TRPC4beta/mu-opioid, 1 µM, confirmation (AID 2637;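 active = calcium signal ratio cut to more than 3 SD under the fully stimulated control mean yet still positive, in both repeats and the primary screen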); settings: at 1 µM; active compounds read high
# [7] = biological target: Short transient receptor potential channel 4 (Mus musculus) (UniProt Q9QUQ5); assay: calcium entry via TRPC4 opening agents – cell-based, HEK293 TRPC4/mu-opioid, Fluo-4 calcium, dose response (AID 434937;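 active = primary screen activator hit with a dose response curve and TRPC4 channel activation at any tested dose; inactive = no activation, no dose response, or not a primary hit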)
# [8] = biological target: Short transient receptor potential channel 4 (Mus musculus) (UniProt Q9QUQ5); assay: potentiation of DAMGO-evoked TRPC4 calcium signal – cell-based, HEK293 TRPC4/mu-opioid, Fluo-4 calcium, EC20 DAMGO, dose response (AID 434941);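 note: calcium entry triggered by an EC20 dose of DAMGO at the co-expressed mu-opioid receptor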
# [9] = biological target: Short transient receptor potential channel 4 (Mus musculus) (UniProt Q9QUQ5); assay: block of DAMGO-driven TRPC4 calcium entry – cell-based, HEK293 TRPC4/mu-opioid, Fluo-4 calcium, dose response (AID 434942;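 active = primary screen inhibitor hit that blocks the TRPC4 channel at some tested dose, yielding a dose curve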)
# [10] = biological target: Short transient receptor potential channel 6 (Mus musculus) (UniProt Q61143); assay: TRPC6 blockade by TRPC4 inhibitor hits – cell-based, HEK293, membrane potential dye, duplicate, selectivity assay for TRPC4 inhibitor project, confirmation (AID 434948;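 active = active in primary screen and both duplicates, each dropping signal beyond three positive-control SD with fluorescence still positive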); settings: HEK293 TRPC6, membrane potential dye fluorescence, at 10 µM, stimulated with maximal-effect acetylcholine; active compounds read high
# [11] = biological target: Short transient receptor potential channel 6 (Mus musculus) (UniProt Q61143); assay: TRPC6 opening by TRPC4 activator hits – cell-based, HEK293, membrane potential dye, duplicate, selectivity assay for TRPC4 activator project, confirmation (AID 434950;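 active = membrane potential signal rise above negative control mean plus 3 SD in both duplicates, also active in the earlier TRPC4 screen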); settings: HEK293 TRPC6, membrane potential fluorescence, at 10 µM; activation: active compounds read high; outcome: activation
# [12] = biological target: Short transient receptor potential channel 6 (Mus musculus) (UniProt Q61143); assay: positive modulators of mouse TRPC6 channel – HEK293 cells, membrane potential dye, duplicate, selectivity assay for TRPC4 potentiator project, confirmation (AID 434952;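 active = compound raising the membrane signal above positive-control mean plus 3 SD in both repeats, and a primary screen hit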); settings: HEK293 TRPC6, membrane potential dye fluorescence, at 10 µM, maximal acetylcholine added after compound; active compounds read high
# [13] = biological target: Short transient receptor potential channel 4 (Mus musculus) (UniProt Q9QUQ5); assay: calcium flux activators in TRPC4/5HT1a cells, counter-screen for TRPC4 activator project, cell-based, second counter screen, HEK293 TRPC4/5HT1a, Fluo-4 (AID 434977;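 active = calcium signal rise above buffer-control mean plus 5 SD in both duplicates, and also a hit in the primary screen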); settings: Fluo-4 calcium flux, at 10 µM; active compounds read high
# [14] = serotonin-gated TRPC4 signal block – cell-based, second counter screen, HEK293 TRPC4/5HT1a, Fluo-4, counter-screen for TRPC4 inhibitor project, confirmation (AID 434978;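 active = primary screen active whose calcium signal fell more than 3 SD beyond the full-serotonin control mean in both duplicate plates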;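 note: serotonin given first at submaximal then at maximal dose after compound preincubation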); settings: Fluo-4 calcium flux, at 10 µM, serotonin added to trigger calcium flux; active compounds read high
# [15] = system: TRPC4 (mouse), co-expressed with 5HT1a in HEK293; assay: enhancement of serotonin-evoked TRPC4 response – cell-based, second counter screen, HEK293 TRPC4/5HT1a, Fluo-4, counter-screen for TRPC4 potentiator project, confirmation (AID 434979;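 active = signal rise over 3 SD above mean of control wells given weak agonist, in both repeats and first screen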); settings: Fluo-4 calcium flux, at 10 µM, serotonin added at its EC20 dose; active compounds read high
# [16] = nonspecific calcium rise without TRPC4 – cell-based, HEK293 mu-opioid receptor line, counter-screen for TRPC4 activator project, confirmation (AID 449723;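 active = hit in primary screen, with calcium signal over 5 SD above buffer well mean in both duplicates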;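 note: counter screen cells carry the mu-opioid receptor alone and lack TRPC4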); settings: HEK293 mu-opioid cells, Fluo-4 calcium fluorescence, at 10 µM; active compounds read high
# [17] = nonspecific potentiation of DAMGO calcium response – cell-based, HEK293 mu-opioid receptor line, counter-screen for TRPC4 allosteric potentiator project, confirmation (AID 449724;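 active = calcium signal rise more than 3 SD above the low-dose agonist control mean, in both duplicate plates and the primary screen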); settings: HEK293 mu-opioid receptor cells, Fluo-4 calcium flux, at 10 µM, compound added before EC20 DAMGO stimulus; active compounds read high
# Short transient receptor potential channel 6 (Mus musculus), sequence (Q61143 whole entry, looked up): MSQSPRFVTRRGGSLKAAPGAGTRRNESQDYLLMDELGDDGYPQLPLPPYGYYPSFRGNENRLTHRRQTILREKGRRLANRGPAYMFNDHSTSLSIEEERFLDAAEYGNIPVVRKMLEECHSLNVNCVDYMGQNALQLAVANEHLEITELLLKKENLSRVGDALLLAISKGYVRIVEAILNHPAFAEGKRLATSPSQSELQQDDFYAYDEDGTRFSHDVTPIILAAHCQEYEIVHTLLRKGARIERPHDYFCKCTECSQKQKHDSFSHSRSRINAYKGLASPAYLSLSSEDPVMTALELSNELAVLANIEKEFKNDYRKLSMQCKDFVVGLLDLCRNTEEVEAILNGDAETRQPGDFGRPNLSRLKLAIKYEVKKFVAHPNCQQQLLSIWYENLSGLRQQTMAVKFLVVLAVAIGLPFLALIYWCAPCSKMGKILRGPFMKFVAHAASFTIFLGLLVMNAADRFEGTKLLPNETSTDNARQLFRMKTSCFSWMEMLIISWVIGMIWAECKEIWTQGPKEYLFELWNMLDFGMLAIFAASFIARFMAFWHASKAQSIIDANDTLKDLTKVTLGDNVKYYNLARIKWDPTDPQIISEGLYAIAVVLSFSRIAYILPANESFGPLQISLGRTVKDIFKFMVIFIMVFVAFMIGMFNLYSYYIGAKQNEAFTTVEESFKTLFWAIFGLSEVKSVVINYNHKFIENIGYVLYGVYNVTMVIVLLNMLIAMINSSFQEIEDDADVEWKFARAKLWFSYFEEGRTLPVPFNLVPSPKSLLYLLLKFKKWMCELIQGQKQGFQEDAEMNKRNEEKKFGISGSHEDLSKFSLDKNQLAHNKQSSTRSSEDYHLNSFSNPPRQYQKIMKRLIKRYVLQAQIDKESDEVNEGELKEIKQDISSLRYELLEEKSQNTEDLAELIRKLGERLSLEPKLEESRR
# Short transient receptor potential channel 4 (Mus musculus), sequence (Q9QUQ5 whole entry, looked up): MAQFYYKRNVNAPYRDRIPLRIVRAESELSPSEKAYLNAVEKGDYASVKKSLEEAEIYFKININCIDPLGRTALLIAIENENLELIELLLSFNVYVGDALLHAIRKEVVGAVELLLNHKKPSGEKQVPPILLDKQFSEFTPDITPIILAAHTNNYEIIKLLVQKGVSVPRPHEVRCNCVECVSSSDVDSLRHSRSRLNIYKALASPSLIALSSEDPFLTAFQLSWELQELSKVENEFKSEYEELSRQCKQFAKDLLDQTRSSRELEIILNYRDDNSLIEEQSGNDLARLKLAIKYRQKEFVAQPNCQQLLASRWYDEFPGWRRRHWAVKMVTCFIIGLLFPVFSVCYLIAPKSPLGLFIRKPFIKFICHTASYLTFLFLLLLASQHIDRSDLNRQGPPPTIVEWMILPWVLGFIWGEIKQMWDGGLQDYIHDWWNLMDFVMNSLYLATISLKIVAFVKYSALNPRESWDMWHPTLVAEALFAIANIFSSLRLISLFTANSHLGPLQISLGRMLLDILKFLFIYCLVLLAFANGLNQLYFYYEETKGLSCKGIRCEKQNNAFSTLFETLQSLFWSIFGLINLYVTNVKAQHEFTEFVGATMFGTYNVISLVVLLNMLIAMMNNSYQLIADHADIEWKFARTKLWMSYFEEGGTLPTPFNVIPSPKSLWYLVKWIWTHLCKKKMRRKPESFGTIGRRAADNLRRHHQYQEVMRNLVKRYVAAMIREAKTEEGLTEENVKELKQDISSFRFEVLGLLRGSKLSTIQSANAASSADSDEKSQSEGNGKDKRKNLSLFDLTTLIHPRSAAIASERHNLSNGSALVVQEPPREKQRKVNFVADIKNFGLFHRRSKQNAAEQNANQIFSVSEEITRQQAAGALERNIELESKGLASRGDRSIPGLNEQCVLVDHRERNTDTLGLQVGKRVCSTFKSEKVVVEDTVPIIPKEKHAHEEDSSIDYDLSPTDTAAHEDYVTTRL
smiles,measurement,setting,value
COc1ccc(/C=C2/SC(=S)N(NS(=O)(=O)c3ccc(C)cc3)C2=O)cc1,outcome,[1],inactive
same,outcome,[2],inactive
same,outcome,[3],inactive
same,outcome,[4],inactive
same,outcome,[5],inactive
same,outcome,[6],inactive
same,outcome,[7],inactive
same,outcome,[8],inactive
same,outcome,[9],inactive
same,outcome,[10],inactive
same,outcome,[11],inactive
same,outcome,[12],inactive
same,outcome,[13],inactive
same,outcome,[14],inactive
same,outcome,[15],inactive
same,outcome,[16],inactive
same,outcome,[17],inactive
Cc1ccc(NS(=O)(=O)c2cc(C(=O)N3CCc4ccccc4C3)ccc2Cl)cc1,outcome,[1],inactive
same,outcome,[2],inactive
same,outcome,[3],inactive
same,outcome,[4],inactive
same,outcome,[5],inactive
same,outcome,[6],inactive
same,outcome,[7],inactive
same,outcome,[8],inactive
same,outcome,[9],inactive
same,outcome,[10],inactive
same,outcome,[11],inactive
same,outcome,[12],inactive
same,outcome,[13],inactive
same,outcome,[14],inactive
same,potentiation,[15],9.01% (active)
same,outcome,[16],inactive
same,outcome,[17],inactive
CN(Cc1ccccc1)Cc1nc2c(c(=O)n(C)c(=O)n2C)n1CCCc1ccccc1,outcome,[1],inactive
same,outcome,[2],inactive
same,outcome,[3],inactive
same,outcome,[4],inactive
same,outcome,[5],inactive
same,outcome,[6],inactive
same,outcome,[7],inactive
same,outcome,[8],inactive
same,outcome,[9],inactive
same,outcome,[10],inactive
same,outcome,[11],inactive
same,outcome,[12],inactive
same,outcome,[13],inactive
same,outcome,[14],inactive
same,potentiation,[15],8.51% (active)
same,outcome,[16],inactive
same,outcome,[17],inactive
Cc1cc(C)nc(Nc2nc(=O)c3ccccc3s2)n1,outcome,[1],inactive
same,outcome,[2],inactive
same,potentiation,[3],10% (active)
same,potentiation,[4],82% (active)
same,outcome,[5],inactive
same,outcome,[6],inactive
same,outcome,[7],inactive
same,outcome,[8],inactive
same,outcome,[9],inactive
same,outcome,[10],inactive
same,outcome,[11],inactive
same,outcome,[12],inactive
same,outcome,[13],inactive
same,outcome,[14],inactive
same,potentiation,[15],81.3% (active)
same,outcome,[16],inactive
same,outcome,[17],inactive
COc1ccc(C(=O)Nc2ccccc2N2CCN(C(=O)c3ccccc3)CC2)cc1Br,outcome,[1],inactive
same,outcome,[2],inactive
same,outcome,[3],inactive
same,outcome,[4],inactive
same,inhibition,[5],75% (active)
same,outcome,[6],inactive
same,outcome,[7],inactive
same,outcome,[8],inactive
same,outcome,[9],inactive
same,outcome,[10],inactive
same,outcome,[11],inactive
same,outcome,[12],inactive
same,outcome,[13],inactive
same,outcome,[14],inactive
same,outcome,[15],inactive
same,outcome,[16],inactive
same,outcome,[17],inactive
OC(CNCCC(c1ccccc1)c1ccccc1)COc1ccccc1 (stereo not given),outcome,[1],inactive
same,outcome,[2],inactive
same,outcome,[3],inactive
same,outcome,[4],inactive
same,outcome,[5],inactive
same,outcome,[6],inactive
same,outcome,[7],inactive
same,outcome,[8],inactive
same,outcome,[9],inactive
same,outcome,[10],inactive
same,outcome,[11],inactive
same,outcome,[12],inactive
same,outcome,[13],inactive
same,outcome,[14],inactive
same,outcome,[15],inactive
same,outcome,[16],inactive
same,outcome,[17],inactive
CC(=O)c1cccc(Nc2cc(C)nc3c(C)cc(C)cc23)c1,outcome,[1],inactive
same,outcome,[2],inactive
same,outcome,[3],inactive
same,outcome,[4],inactive
same,outcome,[5],inactive
same,outcome,[6],inactive
same,outcome,[7],inactive
same,outcome,[8],inactive
same,outcome,[9],inactive
same,inhibition,[10],25.5% (active)
same,outcome,[11],inactive
same,outcome,[12],inactive
same,outcome,[13],inactive
same,outcome,[14],inactive
same,outcome,[15],inactive
same,outcome,[16],inactive
same,outcome,[17],inactive
Cc1ccc(Nc2c(N)c(=O)oc3ccccc23)cc1,outcome,[1],inactive
same,outcome,[2],inactive
same,outcome,[3],inactive
same,outcome,[4],inactive
same,outcome,[5],inactive
same,outcome,[6],inactive
same,outcome,[7],inactive
same,outcome,[8],inactive
same,outcome,[9],inactive
same,outcome,[10],inactive
same,outcome,[11],inactive
same,outcome,[12],inactive
same,outcome,[13],inactive
same,outcome,[14],inactive
same,potentiation,[15],33% (active)
same,outcome,[16],inactive
same,outcome,[17],inactive
CC(C)c1ccccc1NC(=S)NN(Cc1ccccc1)c1ccccc1,outcome,[1],inactive
same,outcome,[2],inactive
same,outcome,[3],inactive
same,potentiation,[4],10% (active)
same,outcome,[5],inactive
same,outcome,[6],inactive
same,outcome,[7],inactive
same,outcome,[8],inactive
same,outcome,[9],inactive
same,outcome,[10],inactive
same,outcome,[11],inactive
same,outcome,[12],inactive
same,outcome,[13],inactive
same,outcome,[14],inactive
same,potentiation,[15],43.9% (active)
same,outcome,[16],inactive
same,outcome,[17],inactive
COc1cccc(N2C(=O)CC(N3CCN(CCN=CC4=C(O)CC(C)(C)CC4=O)CC3)C2=O)c1 (stereo not given),outcome,[1],inactive
same,outcome,[2],inactive
same,outcome,[3],inactive
same,outcome,[4],inactive
same,outcome,[5],inactive
same,outcome,[6],inactive
same,outcome,[7],inactive
same,outcome,[8],inactive
same,outcome,[9],inactive
same,outcome,[10],inactive
same,outcome,[11],inactive
same,outcome,[12],inactive
same,outcome,[13],inactive
same,outcome,[14],inactive
same,potentiation,[15],15.8% (active)
same,outcome,[16],inactive
same,outcome,[17],inactive
CC(C)(C)NCc1cc(Cl)ccc1OCc1cccs1,outcome,[1],inactive
same,outcome,[2],inactive
same,outcome,[3],inactive
same,outcome,[4],inactive
same,outcome,[5],inactive
same,outcome,[6],inactive
same,outcome,[7],inactive
same,outcome,[8],inactive
same,outcome,[9],inactive
same,outcome,[10],inactive
same,outcome,[11],inactive
same,outcome,[12],inactive
same,outcome,[13],inactive
same,outcome,[14],inactive
same,outcome,[15],inactive
same,outcome,[16],inactive
same,outcome,[17],inactive
COc1ccc(CNc2ccc(Cl)cc2)cc1Cn1ccnc1,outcome,[1],inactive
same,outcome,[2],inactive
same,outcome,[3],inactive
same,outcome,[4],inactive
same,outcome,[5],inactive
same,outcome,[6],inactive
same,outcome,[7],inactive
same,outcome,[8],inactive
same,outcome,[9],inactive
same,outcome,[10],inactive
same,outcome,[11],inactive
same,outcome,[12],inactive
same,outcome,[13],inactive
same,outcome,[14],inactive
same,outcome,[15],inactive
same,outcome,[16],inactive
same,outcome,[17],inactive
COc1cc(COCC(O)CN2CCN(CCN3C(=O)c4cccc5cccc(c45)C3=O)CC2)cc(OC)c1OC (stereo not given),outcome,[1],inactive
same,outcome,[2],inactive
same,outcome,[3],inactive
same,outcome,[4],inactive
same,outcome,[5],inactive
same,outcome,[6],inactive
same,outcome,[7],inactive
same,outcome,[8],inactive
same,outcome,[9],inactive
same,outcome,[10],inactive
same,outcome,[11],inactive
same,outcome,[12],inactive
same,outcome,[13],inactive
same,outcome,[14],inactive
same,outcome,[15],inactive
same,outcome,[16],inactive
same,outcome,[17],inactive
CC1CCc2c(C(=O)N3CCN(S(=O)(=O)c4cccs4)CC3)csc2C1 (stereo not given),outcome,[1],inactive
same,outcome,[2],inactive
same,outcome,[3],inactive
same,potentiation,[4],22% (active)
same,outcome,[5],inactive
same,outcome,[6],inactive
same,outcome,[7],inactive
same,outcome,[8],inactive
same,outcome,[9],inactive
same,outcome,[10],inactive
same,outcome,[11],inactive
same,outcome,[12],inactive
same,outcome,[13],inactive
same,outcome,[14],inactive
same,outcome,[15],inactive
same,outcome,[16],inactive
same,outcome,[17],inactive
COc1ccccc1CCc1nnc(CCC(=O)NCCCOc2cccnc2)o1,outcome,[1],inactive
same,outcome,[2],inactive
same,outcome,[3],inactive
same,outcome,[4],inactive
same,inhibition,[5],48% (active)
same,outcome,[6],inactive
same,outcome,[7],inactive
same,outcome,[8],inactive
same,outcome,[9],inactive
same,outcome,[10],inactive
same,outcome,[11],inactive
same,outcome,[12],inactive
same,outcome,[13],inactive
same,outcome,[14],inactive
same,outcome,[15],inactive
same,outcome,[16],inactive
same,outcome,[17],inactive
